# Reference: the supplement of paper PMC4022240
# ± gives the standard deviation.
# What was measured:
# Assay in all cases: peptide microarray binding signal (635 nm), min-max normalized on array (fraction of array maximum); higher = stronger binding
# Settings in all cases: peptide region: H3 5-17
# [1] = molecular target: T1, HaloTag-ATRX ADD domain (163-292)
# T1 chain: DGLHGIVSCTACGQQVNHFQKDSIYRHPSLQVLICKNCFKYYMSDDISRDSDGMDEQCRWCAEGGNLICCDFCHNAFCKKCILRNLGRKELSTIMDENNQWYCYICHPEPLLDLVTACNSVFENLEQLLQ
# Outline: (§1)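 Triplicate spots of histone 13-mer peptide–cellulose conjugates with a Cy3 tracer were printed on nitrocellulose and probed for 1 h at 4°C with biotin-labelled HaloTag reader fusions (10 nM to 1 μM) plus streptavidin-Alexa Fluor 647 or rabbit histone antibodies (1:10,000 to 1:2,000) plus anti-rabbit Alexa 647. An Axon GenePix 4000B read the 635 nm channel. Binding signal is the spot-triplicate mean intensity after min-max scaling within each library.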
# [2] = molecular target: HaloTag-ING2 PHD (mouse Ing2 200-280)
# Outline: as §1
# [3] = molecular target: anti-H3K4me3 antibody ab8580
# Outline: as §1
# [4] = molecular target: anti-H3K9me3 antibody ab8898
# Outline: as §1
# [5] = peptide modifications: H3R8me2s H3K9me1, binder concentration: 1:2,000 dilution
# [6] = peptide modifications: H3R8me2s H3K9me1, binder concentration: 1:10,000 dilution
# [7] = peptide modifications: H3R8me2s H3T11ph, binder concentration: 1:2,000 dilution
# [8] = peptide modifications: H3R8me2s H3T11ph, binder concentration: 1:10,000 dilution
# [9] = peptide modifications: H3R8me2s H3K9me2, binder concentration: 1:2,000 dilution
# [10] = peptide modifications: H3R8me2s H3K9me2, binder concentration: 1:10,000 dilution
# [11] = peptide modifications: H3R8me2a H3T11ph, binder concentration: 1:2,000 dilution
# [12] = peptide modifications: H3R8me2a H3T11ph, binder concentration: 1:10,000 dilution
# [13] = peptide modifications: H3R8me2s H3K9me3, binder concentration: 1:2,000 dilution
# [14] = peptide modifications: H3R8me2s H3K9me3, binder concentration: 1:10,000 dilution
# [15] = peptide modifications: H3S10ph H3K14me1, binder concentration: 1:2,000 dilution
# [16] = peptide modifications: H3S10ph H3K14me1, binder concentration: 1:10,000 dilution
# [17] = peptide modifications: H3R8me1 H3S10ph, binder concentration: 1:2,000 dilution
# [18] = peptide modifications: H3R8me1 H3S10ph, binder concentration: 1:10,000 dilution
# [19] = peptide modifications: H3R8me2s, binder concentration: 1:2,000 dilution
# [20] = peptide modifications: H3R8me2s, binder concentration: 1:10,000 dilution
# [21] = peptide modifications: H3R8me2a H3K9me1, binder concentration: 1:2,000 dilution
# [22] = peptide modifications: H3R8me2a H3K9me1, binder concentration: 1:10,000 dilution
# [23] = peptide modifications: H3S10ph H3K14ac, binder concentration: 1:2,000 dilution
# [24] = peptide modifications: H3S10ph H3K14ac, binder concentration: 1:10,000 dilution
binder,measurement,setting,value
QTARKSTGGKAPR [H3 5-17 Q T A Rme2s Kme S T G G K A P R],peptide microarray binding signal,"[1]; peptide modifications: H3R8me2s H3K9me1, binder concentration: 50 nM",0.0141 ± 0.0025
same,peptide microarray binding signal,"[1]; peptide modifications: H3R8me2s H3K9me1, binder concentration: 500 nM",0.0312 ± 0.016
same,peptide microarray binding signal,"[2]; peptide modifications: H3R8me2s H3K9me1, binder concentration: 10 nM",0.0334 ± 0.0012
same,peptide microarray binding signal,"[2]; peptide modifications: H3R8me2s H3K9me1, binder concentration: 100 nM",0.0522 ± 0.0014
same,peptide microarray binding signal,[3]; [5],0.0185 ± 0.0025
same,peptide microarray binding signal,[3]; [6],0.0237 ± 0.00078
same,peptide microarray binding signal,[4]; [5],0.0146 ± 0.0028
same,peptide microarray binding signal,[4]; [6],0.0153 ± 0.0016
QTARKSTGGKAPR [H3 5-17 Q T A Rme2s K S Tph G G K A P R],peptide microarray binding signal,"[1]; peptide modifications: H3R8me2s H3T11ph, binder concentration: 50 nM",0.00458 ± 6e-05
same,peptide microarray binding signal,"[1]; peptide modifications: H3R8me2s H3T11ph, binder concentration: 500 nM",0.0138 ± 0.0057
same,peptide microarray binding signal,"[2]; peptide modifications: H3R8me2s H3T11ph, binder concentration: 10 nM",0.0277 ± 0.00076
same,peptide microarray binding signal,"[2]; peptide modifications: H3R8me2s H3T11ph, binder concentration: 100 nM",0.0321 ± 0.004
same,peptide microarray binding signal,[3]; [7],0.0081 ± 0.0027
same,peptide microarray binding signal,[3]; [8],0.00474 ± 0.00064
same,peptide microarray binding signal,[4]; [7],0.00136 ± 0.00012
same,peptide microarray binding signal,[4]; [8],0.001441 ± 1.4e-05
QTARKSTGGKAPR [H3 5-17 Q T A Rme2s Kme2 S T G G K A P R],peptide microarray binding signal,"[1]; peptide modifications: H3R8me2s H3K9me2, binder concentration: 50 nM",0.00545 ± 0.0001
same,peptide microarray binding signal,"[1]; peptide modifications: H3R8me2s H3K9me2, binder concentration: 500 nM",0.00886 ± 0.00071
same,peptide microarray binding signal,"[2]; peptide modifications: H3R8me2s H3K9me2, binder concentration: 10 nM",0.0168 ± 0.00063
same,peptide microarray binding signal,"[2]; peptide modifications: H3R8me2s H3K9me2, binder concentration: 100 nM",0.0228 ± 0.0012
same,peptide microarray binding signal,[3]; [9],0.0112 ± 0.0011
same,peptide microarray binding signal,[3]; [10],0.0122 ± 0.002
same,peptide microarray binding signal,[4]; [9],0.0214 ± 0.0029
same,peptide microarray binding signal,[4]; [10],0.0131 ± 0.00022
QTARKSTGGKAPR [H3 5-17 Q T A Rme2a K S Tph G G K A P R],peptide microarray binding signal,"[1]; peptide modifications: H3R8me2a H3T11ph, binder concentration: 50 nM",0.00567 ± 0.00028
same,peptide microarray binding signal,"[1]; peptide modifications: H3R8me2a H3T11ph, binder concentration: 500 nM",0.008 ± 0.00083
same,peptide microarray binding signal,"[2]; peptide modifications: H3R8me2a H3T11ph, binder concentration: 10 nM",0.0111 ± 0.00069
same,peptide microarray binding signal,"[2]; peptide modifications: H3R8me2a H3T11ph, binder concentration: 100 nM",0.0171 ± 0.0015
same,peptide microarray binding signal,[3]; [11],0.00181 ± 0.00016
same,peptide microarray binding signal,[3]; [12],0.00257 ± 6e-05
same,peptide microarray binding signal,[4]; [11],0.0287 ± 0.023
same,peptide microarray binding signal,[4]; [12],0.00409 ± 0.0015
QTARKSTGGKAPR [H3 5-17 Q T A Rme2s Kme3 S T G G K A P R],peptide microarray binding signal,"[1]; peptide modifications: H3R8me2s H3K9me3, binder concentration: 50 nM",0.00251 ± 0.00011
same,peptide microarray binding signal,"[1]; peptide modifications: H3R8me2s H3K9me3, binder concentration: 500 nM",0.00471 ± 9.5e-05
same,peptide microarray binding signal,"[2]; peptide modifications: H3R8me2s H3K9me3, binder concentration: 10 nM",0.00979 ± 0.00031
same,peptide microarray binding signal,"[2]; peptide modifications: H3R8me2s H3K9me3, binder concentration: 100 nM",0.0103 ± 0.00024
same,peptide microarray binding signal,[3]; [13],0.0199 ± 0.0017
same,peptide microarray binding signal,[3]; [14],0.0138 ± 0.0027
same,peptide microarray binding signal,[4]; [13],0.094 ± 0.0025
same,peptide microarray binding signal,[4]; [14],0.0691 ± 0.0084
QTARKSTGGKAPR [H3 5-17 Q T A R K Sph T G G Kme A P R],peptide microarray binding signal,"[1]; peptide modifications: H3S10ph H3K14me1, binder concentration: 50 nM",0.00426 ± 0.0003
same,peptide microarray binding signal,"[1]; peptide modifications: H3S10ph H3K14me1, binder concentration: 500 nM",0.007715 ± 7.2e-05
same,peptide microarray binding signal,"[2]; peptide modifications: H3S10ph H3K14me1, binder concentration: 10 nM",0.00424 ± 0.00075
same,peptide microarray binding signal,"[2]; peptide modifications: H3S10ph H3K14me1, binder concentration: 100 nM",0.0102 ± 0.0023
same,peptide microarray binding signal,[3]; [15],0.000396 ± 7e-06
same,peptide microarray binding signal,[3]; [16],0.000399
same,peptide microarray binding signal,[4]; [15],0.00077 ± 4.1e-05
same,peptide microarray binding signal,[4]; [16],0.000404 ± 4.4e-06
QTARKSTGGKAPR [H3 5-17 Q T A Rme K Sph T G G K A P R],peptide microarray binding signal,"[1]; peptide modifications: H3R8me1 H3S10ph, binder concentration: 50 nM",0.0079 ± 0.00028
same,peptide microarray binding signal,"[1]; peptide modifications: H3R8me1 H3S10ph, binder concentration: 500 nM",0.0149 ± 0.003
same,peptide microarray binding signal,"[2]; peptide modifications: H3R8me1 H3S10ph, binder concentration: 10 nM",0.0175 ± 0.0014
same,peptide microarray binding signal,"[2]; peptide modifications: H3R8me1 H3S10ph, binder concentration: 100 nM",0.0298 ± 0.002
same,peptide microarray binding signal,[3]; [17],0.00208 ± 0.00022
same,peptide microarray binding signal,[3]; [18],0.00217 ± 0.00011
same,peptide microarray binding signal,[4]; [17],0.00359 ± 0.00056
same,peptide microarray binding signal,[4]; [18],0.00306
QTARKSTGGKAPR [H3 5-17 Q T A Rme2s K S T G G K A P R],peptide microarray binding signal,"[1]; peptide modifications: H3R8me2s, binder concentration: 50 nM",0.00245 ± 0.00023
same,peptide microarray binding signal,"[1]; peptide modifications: H3R8me2s, binder concentration: 500 nM",0.00352 ± 0.00033
same,peptide microarray binding signal,"[2]; peptide modifications: H3R8me2s, binder concentration: 10 nM",0.00412 ± 0.00015
same,peptide microarray binding signal,"[2]; peptide modifications: H3R8me2s, binder concentration: 100 nM",0.00184 ± 6.7e-05
same,peptide microarray binding signal,[3]; [19],0.0129 ± 0.0069
same,peptide microarray binding signal,[3]; [20],0.0128 ± 0.0042
same,peptide microarray binding signal,[4]; [19],0.00237 ± 0.00021
same,peptide microarray binding signal,[4]; [20],0.00415 ± 0.00028
QTARKSTGGKAPR [H3 5-17 Q T A Rme2a Kme S T G G K A P R],peptide microarray binding signal,"[1]; peptide modifications: H3R8me2a H3K9me1, binder concentration: 50 nM",0.0102 ± 0.00047
same,peptide microarray binding signal,"[1]; peptide modifications: H3R8me2a H3K9me1, binder concentration: 500 nM",0.0208 ± 0.00058
same,peptide microarray binding signal,"[2]; peptide modifications: H3R8me2a H3K9me1, binder concentration: 10 nM",0.0329 ± 0.0037
same,peptide microarray binding signal,"[2]; peptide modifications: H3R8me2a H3K9me1, binder concentration: 100 nM",0.0496 ± 0.0052
same,peptide microarray binding signal,[3]; [21],0.0224 ± 0.003
same,peptide microarray binding signal,[3]; [22],0.0247 ± 0.0017
same,peptide microarray binding signal,[4]; [21],0.0228 ± 0.0036
same,peptide microarray binding signal,[4]; [22],0.0159 ± 0.0016
QTARKSTGGKAPR [H3 5-17 Q T A R K Sph T G G Kac A P R],peptide microarray binding signal,"[1]; peptide modifications: H3S10ph H3K14ac, binder concentration: 50 nM",0.0047 ± 0.00015
same,peptide microarray binding signal,"[1]; peptide modifications: H3S10ph H3K14ac, binder concentration: 500 nM",0.0165 ± 0.0018
same,peptide microarray binding signal,"[2]; peptide modifications: H3S10ph H3K14ac, binder concentration: 10 nM",0.0122 ± 0.0017
same,peptide microarray binding signal,"[2]; peptide modifications: H3S10ph H3K14ac, binder concentration: 100 nM",0.0326 ± 0.0032
same,peptide microarray binding signal,[3]; [23],0.00136 ± 0.00015
same,peptide microarray binding signal,[3]; [24],0.0012 ± 3.2e-05
same,peptide microarray binding signal,[4]; [23],0.00435 ± 0.00042
same,peptide microarray binding signal,[4]; [24],0.00213 ± 7.1e-05
